PubChem BioAssay (NCI)
About 79,000 compounds went through this panel and 15% of them were active in at least one assay; those are over-represented in the sample as a whole. Calls of active or inactive are those of the source. No stated cut-off is given here; in the data, active means growth inhibition above about 70%; inactive means the rest.

Columns and labels:
[1] = NCI Yeast Anticancer Drug Screen. Data for the rad52 strain (AID 147);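 further: 0% = growth of vehicle-treated control cultures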; conditions: S. cerevisiae rad52 mutant growth inhibition, active compounds read high
Summary of the method: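 Compounds are applied to a genetically defined yeast strain lacking normal DNA damage repair, and inhibition of growth is expressed relative to cultures given vehicle only.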

[2] = NCI Yeast Anticancer Drug Screen. Data for the wt1 strain (AID 149);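 further: 0% = growth of vehicle-treated wt1 cultures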; conditions: S. cerevisiae wt1 strain (SPY 50644) growth inhibition, active compounds read high
Summary of the method: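 Each compound is tested on wt1 yeast and the loss of growth versus vehicle gives the inhibition value.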

[3] = NCI Yeast Anticancer Drug Screen. Data for the rad50EPP+ strain (AID 151);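 further: 0% = growth of vehicle-treated control cultures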; conditions: S. cerevisiae rad50 mutant strain, active compounds read high
Summary of the method: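 Compounds were applied to the rad50EPP+ yeast strain, which bears a defined DNA repair alteration, and growth inhibition was determined relative to vehicle-treated cultures.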

[4] = NCI Yeast Anticancer Drug Screen. Data for the mgt1 strain (AID 153); conditions: S. cerevisiae mgt1 mutant growth inhibition, active compounds read high
Summary of the method: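 Strain: mgt1 yeast, one of a set carrying defined DNA damage repair or cell cycle control alterations. Compound-treated growth compared with vehicle.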

[5] = NCI Yeast Anticancer Drug Screen. Data for the rad50 strain (AID 155);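 further: 0% = growth of vehicle-only cultures of the same strain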; conditions: S. cerevisiae rad50 strain growth inhibition, active compounds read high
Summary of the method: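 Vehicle-treated cultures provide the reference for the growth inhibition reported for compound-exposed, repair-deficient yeast.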

[6] = NCI Yeast Anticancer Drug Screen. Data for the mec2-1 strain (AID 157); conditions: S. cerevisiae mec2-1 strain, active compounds read high
Summary of the method: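 Strain: mec2-1 (DNA repair/cell cycle alteration). Compound exposure, then growth measured; inhibition expressed relative to vehicle.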

[7] = NCI Yeast Anticancer Drug Screen. Data for the rad14 strain (AID 159);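 further: 0% = growth of vehicle-treated control cultures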; conditions: S. cerevisiae rad14 strain growth inhibition, active compounds read high
Summary of the method: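 Inhibition of growth is reported for a repair-deficient yeast mutant following compound treatment, calculated relative to cultures that received vehicle.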

[8] = NCI Yeast Anticancer Drug Screen. Data for the sgs1 mgt1 strain (AID 161);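 further: 0% = growth of cultures given vehicle only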; conditions: S. cerevisiae sgs1 mgt1 strain, active compounds read high
Summary of the method: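 Mutant yeast exposed to compound; growth scored against vehicle-only wells.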

[9] = NCI Yeast Anticancer Drug Screen. Data for the CLN2oe strain (AID 163);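 further: 0% = growth of vehicle-only control cultures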; conditions: S. cerevisiae CLN2oe strain, active compounds read high
Summary of the method: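 Growth of a genetically modified yeast strain is measured after compound exposure and compared with cultures given vehicle alone.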

[10] = NCI Yeast Anticancer Drug Screen. Data for the cln2 rad14 strain (AID 165);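 further: 0% = growth equal to vehicle treated cultures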; conditions: S. cerevisiae cln2 rad14 strain, active compounds read high
Summary of the method: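 Compounds are applied to the cln2 rad14 yeast strain, and growth is then compared with that of vehicle-treated cultures to give inhibition.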

[11] = NCI Yeast Anticancer Drug Screen. Data for the bub3 strain (AID 167); conditions: S. cerevisiae bub3 mutant strain, active compounds read high
Summary of the method: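 Mutant yeast screening strain plus compound; vehicle-treated cultures serve as the 0% inhibition reference.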

[12] = NCI Yeast Anticancer Drug Screen. Data for the wt2 strain (AID 169); conditions: S. cerevisiae wt2 strain growth inhibition, active compounds read high
Summary of the method: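 This strain belongs to a panel of yeast strains with defined genetic alterations in DNA damage repair or cell cycle control. Compounds are applied, and growth inhibition is measured against vehicle-treated cultures.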

[13] = NCI Yeast Anticancer Drug Screen. Data for the mlh1 strain (AID 171);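 further: 0% = growth of vehicle-treated control cultures of the same strain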; conditions: S. cerevisiae mlh1 strain growth inhibition, active compounds read high
Summary of the method: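 Growth of the mutant yeast strain after compound exposure, expressed as inhibition relative to vehicle-only controls.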

[14] = NCI Yeast Anticancer Drug Screen. Data for the sgs1 strain (AID 173);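 further: 0% = growth of vehicle-only control cultures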; conditions: S. cerevisiae sgs1 mutant, active compounds read high
Summary of the method: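 Growth of a yeast strain bearing a defined genetic alteration is measured after compound treatment. Inhibition is expressed relative to vehicle-only controls.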

[15] = NCI Yeast Anticancer Drug Screen. Data for the mlh1 rad18 strain (AID 175); conditions: S. cerevisiae mlh1 rad18 strain growth inhibition, active compounds read high
Summary of the method: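 Read-out is yeast growth inhibition, calculated against vehicle-only controls. The compound was applied to a strain engineered with DNA damage repair alterations.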

[16] = NCI Yeast Anticancer Drug Screen. Data for the rad18 strain (AID 177); conditions: S. cerevisiae rad18 mutant growth inhibition, active compounds read high
Summary of the method: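 Growth of the mutant yeast strain after compound exposure, normalised to vehicle-only cultures.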

[17] = at 5.0 µM (retest, dose inferred, filed as 0.5)
[18] = at 50.0 µM (retest, dose inferred, filed as 5.0)

Measured: growth inhibition

CC1C(c2ccccc2)SC(=N)N1C (stereo unspecified)
inactive: [1]; at 1.2 µM -1% | [1]; at 3.7 µM -3% | [1]; at 11.0 µM -2% | [1]; at 33.0 µM -1% | [1]; at 100.0 µM -4% | [2]; at 1.2 µM -1% | [2]; at 3.7 µM -1% | [2]; at 11.0 µM -2% | [2]; at 33.0 µM -1% | [2]; at 100.0 µM -1% | [3]; at 1.2 µM -2% | [3]; at 3.7 µM -2% | [3]; at 11.0 µM -2% | [3]; at 33.0 µM 0% | [3]; at 100.0 µM -1% | [4]; at 1.2 µM -1% | [4]; at 3.7 µM 0% | [4]; at 11.0 µM 0% | [4]; at 33.0 µM -1% | [4]; at 100.0 µM -1% | [5]; at 1.2 µM -2% | [5]; at 3.7 µM -46% | [5]; [17] 0% | [5]; at 11.0 µM -55% | [5]; at 33.0 µM -4% | [5]; [18] 51% | [5]; at 50.0 µM -19.9% | [5]; at 100.0 µM -4% | [6]; at 1.2 µM 0% | [6]; at 3.7 µM -1% | [6]; [17] 6% | [6]; at 11.0 µM -1% | [6]; at 33.0 µM -1% | [6]; [18] 46% | [6]; at 50.0 µM -5.6% | [6]; at 100.0 µM -1% | [7]; at 1.2 µM 1% | [7]; at 3.7 µM 2% | [7]; at 11.0 µM 2% | [7]; at 33.0 µM 3% | [7]; at 100.0 µM 2% | [8]; [17] 12% | [8]; [18] 54% | [8]; at 50.0 µM -5.35% | [9]; at 1.2 µM 4% | [9]; at 3.7 µM 1% | [9]; at 11.0 µM 4% | [9]; at 33.0 µM 4% | [9]; at 100.0 µM -2% | [10]; [17] 1% | [10]; [18] 56% | [10]; at 50.0 µM 23.4% | [11]; at 1.2 µM -3% | [11]; at 3.7 µM -2% | [11]; [17] -2% | [11]; at 11.0 µM -3% | [11]; at 33.0 µM -3% | [11]; [18] -7% | [11]; at 50.0 µM -4.4% | [11]; at 100.0 µM 0% | [12]; at 1.2 µM 1% | [12]; at 3.7 µM 8% | [12]; at 11.0 µM 0% | [12]; at 33.0 µM 0% | [12]; at 100.0 µM 0% | [13]; at 1.2 µM -1% | [13]; at 3.7 µM -2% | [13]; at 11.0 µM 0% | [13]; at 33.0 µM -1% | [13]; at 100.0 µM -1% | [14]; at 1.2 µM -1% | [14]; at 3.7 µM 0% | [14]; at 11.0 µM 1% | [14]; at 33.0 µM 1% | [14]; at 100.0 µM 0% | [15]; [17] 6% | [15]; [18] 52% | [15]; at 50.0 µM -18.4% | [16]; at 1.2 µM -1% | [16]; at 3.7 µM 1% | [16]; at 11.0 µM -2% | [16]; at 33.0 µM -3% | [16]; at 100.0 µM -4%

[N-]=[N+]=NC1(c2ccccc2)C(=O)Nc2ccccc2C1=O (stereo unspecified)
active: [6]; at 50.0 µM 81.3% | [10]; at 50.0 µM 81.1% | [11]; at 50.0 µM 75.5%
inactive: [1]; at 1.2 µM -2% | [1]; at 3.7 µM 0% | [1]; at 11.0 µM 4% | [1]; at 33.0 µM 20% | [1]; at 100.0 µM 49% | [2]; at 1.2 µM -4% | [2]; at 3.7 µM -2% | [2]; at 11.0 µM -3% | [2]; at 33.0 µM 4% | [2]; at 100.0 µM 22% | [3]; at 1.2 µM 0% | [3]; at 3.7 µM 3% | [3]; at 11.0 µM 6% | [3]; at 33.0 µM 9% | [3]; at 100.0 µM 7% | [4]; at 1.2 µM -3% | [4]; at 3.7 µM -6% | [4]; at 11.0 µM 8% | [4]; at 33.0 µM 2% | [4]; at 100.0 µM 27% | [5]; at 1.2 µM -4% | [5]; at 3.7 µM -2% | [5]; [17] -4% | [5]; at 11.0 µM -20% | [5]; at 33.0 µM 17% | [5]; [18] 14% | [5]; at 50.0 µM 67% | [5]; at 100.0 µM 37% | [6]; at 1.2 µM 2% | [6]; at 3.7 µM 2% | [6]; [17] -23% | [6]; at 11.0 µM 6% | [6]; at 33.0 µM 19% | [6]; [18] 1% | [6]; at 100.0 µM 33% | [7]; at 1.2 µM -3% | [7]; at 3.7 µM -1% | [7]; at 11.0 µM 8% | [7]; at 33.0 µM 12% | [7]; at 100.0 µM 21% | [8]; [17] -20% | [8]; [18] 16% | [8]; at 50.0 µM 67.7% | [9]; at 1.2 µM -5% | [9]; at 3.7 µM -5% | [9]; at 11.0 µM 3% | [9]; at 33.0 µM 35% | [9]; at 100.0 µM 61% | [10]; [17] -3% | [10]; [18] 29% | [11]; at 1.2 µM -4% | [11]; at 3.7 µM -1% | [11]; [17] -28% | [11]; at 11.0 µM 18% | [11]; at 33.0 µM 41% | [11]; [18] 61% | [11]; at 100.0 µM 59% | [12]; at 1.2 µM -3% | [12]; at 3.7 µM -2% | [12]; at 11.0 µM 1% | [12]; at 33.0 µM 13% | [12]; at 100.0 µM 22% | [13]; at 1.2 µM -2% | [13]; at 3.7 µM -5% | [13]; at 11.0 µM 1% | [13]; at 33.0 µM 12% | [13]; at 100.0 µM 17% | [14]; at 1.2 µM -1% | [14]; at 3.7 µM 2% | [14]; at 11.0 µM 9% | [14]; at 33.0 µM 27% | [14]; at 100.0 µM 39% | [15]; [17] -22% | [15]; [18] 46% | [15]; at 50.0 µM 58% | [16]; at 1.2 µM -2% | [16]; at 3.7 µM 1% | [16]; at 11.0 µM 7% | [16]; at 33.0 µM 19% | [16]; at 100.0 µM 50%
